A short description of assay [1]: ATG_PBREM_CIS: Attagene CIS-FACTORIAL HepG2 Assay for human Phenobarbital-responsive Enhancer Module (PBREM) (AID 2282955). Conditions: HepG2 PBREM cis-reporter, Attagene multiplexed transcription; actives raise or lower the signal. A digest of the protocol: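 Cells were transfected with cis-element reporter units and treated for 24 h, after which RNA was extracted and reporter transcripts measured by RT-PCR and capillary electrophoresis.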

The target in assay [2] is Paired box protein Pax-6 (Homo sapiens) (UniProt P26367). As to the kind of experiment: ATG_Pax6_CIS: Attagene CIS-FACTORIAL HepG2 Assay for human Paired Box 6 (PAX6) (AID 2282956). Conditions: HepG2 CIS-FACTORIAL PAX6 reporter transcription, RNA readout; actives raise or lower the signal. In short, it runs like this: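 After twenty-four hours of chemical exposure, transfected HepG2 cells are harvested for RNA. Cis-promoter reporter transcripts are amplified, fluorescently labelled and sized by capillary electrophoresis, with gain and loss of signal scored against DMSO.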

Assay [3] can be described thus: ATG_PXRE_CIS: Attagene CIS-FACTORIAL HepG2 Assay for human Pregnane X Receptor Element (PXRE) (AID 2282957). Conditions: HepG2 Attagene CIS-FACTORIAL PXRE reporter, mRNA; actives raise or lower the signal. A digest of the protocol: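 HepG2 cells transiently transfected with cis-element-driven multiplexed reporter units; after 24 h chemical exposure, reporter mRNA measured by RT-PCR, 6-FAM labelling, HpaI digestion and capillary electrophoresis. Bidirectional fitting relative to DMSO.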

Assay [4] can be described thus: ATG_PPRE_CIS: Attagene CIS-FACTORIAL HepG2 Assay for human Peroxisome Proliferator-activated Response Element (PPRE) (AID 2282958). Particulars: HepG2 PPRE cis-element reporter, Attagene transcription factor profiling; actives raise or lower the signal. In short, it runs like this: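 In this cell-based multiplex, a PPRE cis element drives a reporter sequence in transiently transfected HepG2 cells. Following 24 h treatment, labeled cDNA amplicons are sized and quantified by capillary electrophoresis, with DMSO defining baseline.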

Assay [5] is described as follows: ATG_RORE_CIS: Attagene CIS-FACTORIAL HepG2 Assay for human RAR-related Orphan Receptor Element (RORE) (AID 2282959). Conditions: HepG2 Attagene cis-factorial RORE reporter, mRNA; actives raise or lower the signal. In short, it runs like this: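 Endogenous factor activity at a cis response element is read as reporter transcript levels in HepG2 cells, 24 h post-dose. Transcripts are quantified by RT-PCR with capillary electrophoresis, and data fitted in both directions against DMSO.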

The nature of assay [6]: ATG_Sox_CIS: Attagene CIS-FACTORIAL HepG2 Assay for human SRY-box transcription factor (SOX) (AID 2282960). Conditions: HepG2 Attagene cis-factorial SOX reporter, mRNA; actives raise or lower the signal. In short, it runs like this:
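Measures mRNA induction of a SOX1-associated reporter in HepG2 after 24 h dosing. Fluorescently labelled RT-PCR fragments are separated by capillary electrophoresis, and gain or loss relative to DMSO control is fitted.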

In assay [7] the target is Transcription factor Sp1 (Homo sapiens) (UniProt P08047). Kind of assay: ATG_Sp1_CIS: Attagene CIS-FACTORIAL HepG2 Assay for human Specificity Protein 1 (Sp1) (AID 2282961). Conditions: HepG2 Sp1 cis-reporter transcription, actives raise or lower the signal. In short, it runs like this: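 Cells: HepG2, transiently transfected with cis-regulated multiplexed reporters. Exposure: 24 h. Detection: reporter transcripts amplified, fluorescently labeled, restriction-digested and sized by capillary electrophoresis. Analysis: bidirectional fit relative to DMSO.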

Assay [8] in a line: ATG_SREBP_CIS: Attagene CIS-FACTORIAL HepG2 Assay for human Sterol Regulatory Element Binding (SREBP) (AID 2282962). Conditions: HepG2 Attagene cis-factorial SREBP reporter, mRNA; actives raise or lower the signal. In short, it runs like this:
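Twenty-four hours after chemical dosing of transfected HepG2 cultures, reporter RNA was converted to cDNA, amplified, end-labelled with 6-FAM and resolved by capillary electrophoresis. Responses were fitted relative to DMSO.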

Assay [9] deals with Signal transducer and activator of transcription 3 (Homo sapiens) (UniProt P40763). Kind of assay: ATG_STAT3_CIS: Attagene CIS-FACTORIAL HepG2 Assay for human Signal Transducer and Activator of Transcription 3 (STAT3) (AID 2282963). Conditions: HepG2, Attagene cis-factorial STAT3 reporter transcription; actives raise or lower the signal. A digest of the protocol:
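Endogenous STAT3-responsive cis-element activity was read in transiently transfected HepG2 cells after 24 h treatment. Reporter transcripts were quantified via RT-PCR and capillary electrophoresis, with DMSO as negative control and bidirectional curve fitting.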

Assay [10] can be described thus: ATG_TA_CIS: Attagene CIS-FACTORIAL HepG2 Assay for human TA Basal Promoter (AID 2282964). Conditions: HepG2 Attagene CIS-factorial TA basal promoter reporter; actives raise or lower the signal. A digest of the protocol: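 Read-out: fluorescent reporter-transcript fragments resolved by capillary electrophoresis after RT-PCR and HpaI digestion. Source: HepG2 cells carrying transiently transfected multi-reporter cis constructs, treated 24 h. Endpoint fitted bidirectionally relative to DMSO.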

The nature of assay [11]: ATG_TAL_CIS: Attagene CIS-FACTORIAL HepG2 Assay for human TAL Basal Promoter (AID 2282966).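 Further: background control endpoint measuring basal TAL promoter reporter mRNA not a specific factor.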 Conditions: HepG2 Attagene cis-factorial TAL promoter reporter; actives raise or lower the signal. A digest of the protocol: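 HepG2 cells transiently transfected with multiplexed cis-promoter reporter units, dosed 24 h. Reporter mRNA quantified by RT-PCR, 6-FAM labelling, HpaI digestion and capillary electrophoresis; TAL basal promoter serves as background control, fitted bidirectionally versus DMSO.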

The nature of assay [12]: ATG_TGFb_CIS: Attagene CIS-FACTORIAL HepG2 Assay for human Transforming Growth Factor (TGF) (AID 2282967). Particulars: HepG2 Attagene CIS TGFb reporter, mRNA transcription; actives raise or lower the signal. In short, it runs like this:
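Transient MRTU transfection of HepG2 (FuGene 6). Dose 24 h. TriZol RNA, oligo(dT) RT, PCR, 6-FAM primer extension, HpaI cut, CE. Bidirectional fit, DMSO = baseline.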

A short description of assay [13]: ATG_VDRE_CIS: Attagene CIS-FACTORIAL HepG2 Assay for human Vitamin D Receptor Element (VDRE) (AID 2282968). Particulars: HepG2 VDRE cis-reporter transcription, actives raise or lower the signal. In short, it runs like this: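 Reporter mRNA induction, quantified by capillary electrophoresis of fluorescently labelled RT-PCR products, was read 24 h after dosing HepG2 cells carrying transiently transfected cis-regulated reporter units; gain or loss relative to DMSO.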

Assay [14] has as its target Nuclear receptor subfamily 1 group I member 3 (Homo sapiens) (UniProt Q14994). Kind of assay: ATG_CAR_TRANS: Attagene TRANS-FACTORIAL HepG2 Assay for human Constitutive Androstane Receptor (CAR) (AID 2282969; active means hit-call score of the fitted dose curve at least 0.9, where 1 is the maximum;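 further: activators raise reporter mRNA above DMSO so AC50 marks induction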). Particulars: HepG2 Attagene TRANS-FACTORIAL CAR reporter. In short, it runs like this:
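Readout is reporter mRNA induction, quantified by fluorescent primer extension and capillary electrophoresis after RT-PCR. Cells were HepG2 transiently carrying chimeric NR-Gal4 constructs with GAL4-UAS reporters, treated for 24 h; activity scored upward from DMSO.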

Assay [15] deals with Estrogen receptor (Homo sapiens) (UniProt P03372). Kind of assay: ATG_ERa_TRANS: Attagene TRANS-FACTORIAL HepG2 Assay for human Estrogen Receptor alpha (ERa) (AID 2282970; active means hit-call score of the fitted dose curve at least 0.9, where 1 is the maximum). Conditions: HepG2 Attagene TRANS ERa GAL4 reporter, mRNA. A digest of the protocol:
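HepG2 cells transiently transfected with multiplexed GAL4-UAS reporter units read out chimeric NR-Gal4 activity. After 24 h compound exposure, reporter mRNA was quantified by RT-PCR, 6-FAM labeling, HpaI digestion and capillary electrophoresis, relative to DMSO.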

The target of assay [16] is X-box-binding protein 1 (Homo sapiens) (UniProt P17861). As to the kind of experiment: ATG_Xbp1_CIS: Attagene CIS-FACTORIAL HepG2 Assay for human X-box Binding Protein 1 (XBP1) (AID 2282972). Conditions: HepG2 XBP1 cis-element reporter, Attagene multiplex; actives raise or lower the signal. A digest of the protocol: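 After a 24-hour chemical exposure of HepG2 cells carrying cis-regulated reporters, reporter mRNA levels are assessed. Quantification uses RT-PCR, 6-FAM labelling and capillary electrophoresis. Gain- or loss-of-signal is fitted against DMSO.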

A short description of assay [17]: ATG_M_19_TRANS: Attagene TRANS-FACTORIAL HepG2 Assay for M19 Transcription Factor (Internal Marker) (AID 2282974; active means hit-call score of the fitted dose curve at least 0.9, where 1 is the maximum). Particulars: HepG2 Attagene TRANS-FACTORIAL M19 internal marker reporter. In short, it runs like this:
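Reporter mRNA induction was measured in transfected HepG2 cells 24 h after dosing. Endpoint fitted upward relative to DMSO and serves as a background control within the multiplexed TRANS panel.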

Assay [18] is described as follows: ATG_TCF_b_cat_CIS: Attagene CIS-FACTORIAL HepG2 Assay for human T-Cell-Factor with beta-catenin (TCF/b-cat) (AID 2282965). Particulars: HepG2 TCF/beta-catenin cis-reporter transcription, actives raise or lower the signal. In short, it runs like this: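 Endogenous transcription factor activity is captured through cis-promoter reporter constructs transiently introduced into human HepG2 liver cells. Induced reporter mRNA is measured after 24 h and fitted bidirectionally relative to DMSO.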

Assay [19] concerns the target Steroid hormone receptor ERR1 (Homo sapiens) (UniProt P11474). Kind of assay: ATG_ERRa_TRANS: Attagene TRANS-FACTORIAL HepG2 Assay for human Estrogen-Related Receptor alpha (ERRa) (AID 2282971; active means hit-call score of the fitted dose curve at least 0.9, where 1 is the maximum). Particulars: HepG2 Attagene TRANS reporter, ERRa transactivation. A digest of the protocol:
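HepG2 cells transiently transfected with GAL4-UAS reporter units and chimeric NR-Gal4 constructs; after 24 hour compound incubation, reporter mRNA quantified by RT-PCR, fluorescent labelling and capillary electrophoresis, gain of signal versus DMSO.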

Assay [20] in a line: ATG_GAL4_TRANS: Attagene TRANS-FACTORIAL HepG2 Assay for GAL4 (Internal Marker) (AID 2282976; active means hit-call score of the fitted dose curve at least 0.9, where 1 is the maximum). Particulars: HepG2 Attagene TRANS GAL4 internal marker reporter. In short, it runs like this:
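Background-control readout: GAL4-UAS reporter transcript in transiently transfected HepG2 cells after 24 h compound exposure. Measured by RT-PCR, 6-FAM primer extension, HpaI digest and capillary electrophoresis; gain-of-signal fit versus DMSO.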

This note sets out measurements from PubChem BioAssay (EPA / NIEHS).

Inconclusive results are not listed. Active and inactive are the calls of the source. How the source made its calls, unless noted: active means hit-call score of the fitted dose curve at least 0.9, where 1 is the maximum; inactive means score below 0.9.

Sequence of Steroid hormone receptor ERR1 (Homo sapiens) (P11474 whole entry, looked up, the tested form may be a part): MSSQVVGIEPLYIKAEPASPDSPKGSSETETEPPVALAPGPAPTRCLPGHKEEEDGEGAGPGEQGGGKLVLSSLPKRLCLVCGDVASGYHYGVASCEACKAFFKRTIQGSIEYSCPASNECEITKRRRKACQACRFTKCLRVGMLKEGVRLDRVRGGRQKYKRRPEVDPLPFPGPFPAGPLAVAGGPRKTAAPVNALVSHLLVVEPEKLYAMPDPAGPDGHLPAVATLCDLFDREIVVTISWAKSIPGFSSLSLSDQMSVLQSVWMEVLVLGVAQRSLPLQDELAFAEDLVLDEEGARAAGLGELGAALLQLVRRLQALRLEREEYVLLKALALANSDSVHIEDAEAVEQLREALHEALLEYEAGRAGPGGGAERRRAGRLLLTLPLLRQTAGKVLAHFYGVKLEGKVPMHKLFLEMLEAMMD
Sequence of Paired box protein Pax-6 (Homo sapiens) (P26367 whole entry, looked up): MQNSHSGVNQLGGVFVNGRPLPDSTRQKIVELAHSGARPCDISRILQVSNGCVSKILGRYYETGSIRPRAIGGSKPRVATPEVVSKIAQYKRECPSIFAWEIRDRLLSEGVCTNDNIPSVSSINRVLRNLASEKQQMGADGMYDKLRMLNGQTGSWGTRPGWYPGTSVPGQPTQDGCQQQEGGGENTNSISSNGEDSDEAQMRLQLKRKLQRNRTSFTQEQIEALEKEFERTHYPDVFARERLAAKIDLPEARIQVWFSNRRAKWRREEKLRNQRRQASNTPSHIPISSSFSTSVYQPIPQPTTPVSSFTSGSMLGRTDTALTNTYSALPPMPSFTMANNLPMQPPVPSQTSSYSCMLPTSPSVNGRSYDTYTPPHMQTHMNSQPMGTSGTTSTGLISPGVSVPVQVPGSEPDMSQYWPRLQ
Sequence of X-box-binding protein 1 (Homo sapiens) (P17861 whole entry, looked up): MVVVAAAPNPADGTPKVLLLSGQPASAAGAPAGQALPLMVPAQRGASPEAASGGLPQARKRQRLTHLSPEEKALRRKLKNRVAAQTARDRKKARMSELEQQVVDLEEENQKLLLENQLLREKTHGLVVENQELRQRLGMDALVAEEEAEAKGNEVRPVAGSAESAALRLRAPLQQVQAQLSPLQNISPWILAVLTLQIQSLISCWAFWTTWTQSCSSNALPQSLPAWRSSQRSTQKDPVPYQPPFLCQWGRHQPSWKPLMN
Sequence of Signal transducer and activator of transcription 3 (Homo sapiens) (P40763 whole entry, looked up): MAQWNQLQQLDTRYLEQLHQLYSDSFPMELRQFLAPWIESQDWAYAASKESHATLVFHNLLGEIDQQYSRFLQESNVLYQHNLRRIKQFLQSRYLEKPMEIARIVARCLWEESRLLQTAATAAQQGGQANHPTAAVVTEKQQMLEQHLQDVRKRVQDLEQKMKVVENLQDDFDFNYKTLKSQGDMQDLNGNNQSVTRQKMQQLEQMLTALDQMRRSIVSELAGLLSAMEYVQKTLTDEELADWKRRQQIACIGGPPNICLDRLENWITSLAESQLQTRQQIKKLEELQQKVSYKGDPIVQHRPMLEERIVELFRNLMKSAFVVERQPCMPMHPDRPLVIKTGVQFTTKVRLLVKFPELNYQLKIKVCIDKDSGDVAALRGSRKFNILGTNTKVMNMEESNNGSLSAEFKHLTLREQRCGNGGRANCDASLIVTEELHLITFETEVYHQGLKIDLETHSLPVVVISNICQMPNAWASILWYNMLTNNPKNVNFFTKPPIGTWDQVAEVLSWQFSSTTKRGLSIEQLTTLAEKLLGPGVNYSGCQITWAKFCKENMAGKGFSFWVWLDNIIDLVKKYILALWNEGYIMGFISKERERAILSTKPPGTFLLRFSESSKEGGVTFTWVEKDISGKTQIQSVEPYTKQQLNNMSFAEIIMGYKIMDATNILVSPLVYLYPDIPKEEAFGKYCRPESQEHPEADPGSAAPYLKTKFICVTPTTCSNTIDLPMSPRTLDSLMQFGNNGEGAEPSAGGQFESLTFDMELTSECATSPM
Sequence of Transcription factor Sp1 (Homo sapiens) (P08047 whole entry, looked up): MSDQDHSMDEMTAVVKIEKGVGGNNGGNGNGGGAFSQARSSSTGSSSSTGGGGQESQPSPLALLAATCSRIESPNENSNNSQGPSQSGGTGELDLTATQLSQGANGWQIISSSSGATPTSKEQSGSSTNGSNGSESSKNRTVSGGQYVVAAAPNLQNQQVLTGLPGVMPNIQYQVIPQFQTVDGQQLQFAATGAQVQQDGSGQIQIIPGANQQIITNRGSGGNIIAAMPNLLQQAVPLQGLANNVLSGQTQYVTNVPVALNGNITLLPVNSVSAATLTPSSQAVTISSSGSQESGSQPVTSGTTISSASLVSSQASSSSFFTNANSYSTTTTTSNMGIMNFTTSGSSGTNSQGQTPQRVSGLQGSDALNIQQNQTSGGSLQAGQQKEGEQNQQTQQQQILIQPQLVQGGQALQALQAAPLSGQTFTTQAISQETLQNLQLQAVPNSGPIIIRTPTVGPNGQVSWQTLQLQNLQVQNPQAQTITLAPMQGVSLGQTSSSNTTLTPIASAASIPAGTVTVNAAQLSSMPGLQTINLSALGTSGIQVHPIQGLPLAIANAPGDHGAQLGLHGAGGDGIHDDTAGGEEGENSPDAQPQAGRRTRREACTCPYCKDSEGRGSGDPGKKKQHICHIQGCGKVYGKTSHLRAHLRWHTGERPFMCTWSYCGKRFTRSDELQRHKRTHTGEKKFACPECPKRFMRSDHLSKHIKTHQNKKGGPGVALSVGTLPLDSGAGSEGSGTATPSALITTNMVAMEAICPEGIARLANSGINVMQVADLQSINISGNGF
Sequence of Estrogen receptor (Homo sapiens) (P03372 whole entry, looked up, the tested form may be a part): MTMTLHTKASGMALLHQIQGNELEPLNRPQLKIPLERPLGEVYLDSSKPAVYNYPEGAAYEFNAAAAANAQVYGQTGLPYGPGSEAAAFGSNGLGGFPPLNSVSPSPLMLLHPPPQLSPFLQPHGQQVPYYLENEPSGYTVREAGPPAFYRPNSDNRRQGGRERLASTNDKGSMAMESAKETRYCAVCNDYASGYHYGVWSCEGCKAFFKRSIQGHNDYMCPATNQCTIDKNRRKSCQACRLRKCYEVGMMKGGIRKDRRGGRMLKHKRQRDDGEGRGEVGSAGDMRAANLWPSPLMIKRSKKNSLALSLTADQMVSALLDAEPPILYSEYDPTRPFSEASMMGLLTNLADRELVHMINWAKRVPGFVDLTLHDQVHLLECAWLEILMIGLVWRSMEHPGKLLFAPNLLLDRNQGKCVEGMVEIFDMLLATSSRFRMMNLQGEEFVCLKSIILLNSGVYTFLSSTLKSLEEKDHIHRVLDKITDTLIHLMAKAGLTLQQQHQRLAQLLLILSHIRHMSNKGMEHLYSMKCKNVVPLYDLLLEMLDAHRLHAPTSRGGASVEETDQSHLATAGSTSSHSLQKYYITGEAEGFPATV
Sequence of Nuclear receptor subfamily 1 group I member 3 (Homo sapiens) (Q14994 whole entry, looked up, the tested form may be a part): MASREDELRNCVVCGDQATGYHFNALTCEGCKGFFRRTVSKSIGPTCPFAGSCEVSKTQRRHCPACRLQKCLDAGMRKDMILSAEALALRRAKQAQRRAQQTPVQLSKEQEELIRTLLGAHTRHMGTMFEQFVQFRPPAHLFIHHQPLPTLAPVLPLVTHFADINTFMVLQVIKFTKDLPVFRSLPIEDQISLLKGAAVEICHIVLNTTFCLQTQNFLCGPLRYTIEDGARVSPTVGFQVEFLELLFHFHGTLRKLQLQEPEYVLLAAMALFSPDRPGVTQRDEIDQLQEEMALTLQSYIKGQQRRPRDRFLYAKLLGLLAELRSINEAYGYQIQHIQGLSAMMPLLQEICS

On to `CC(C)C(=O)OCC=Cc1ccccc1`, for which the result in assay [1], in assay [2], in assay [4], in assay [5], in assay [6] and in [7] was inactive. In addition, the outcome in assay [8], in assay [9], in assay [10], in assay [11], in assay [12] and in assay [13] was inactive. In addition, the compound was classed as inactive in [14], in assay [15], in assay [16] and in assay [17]. In addition, the AC50 in assay [3] was 16.4 µM (active).
With `NC(=O)c1c(Cl)cccc1Cl`, the outcome in assay [1], in [2], in [4], in assay [5], in assay [6] and in [7] was inactive. The compound was called inactive in assay [9], in [10], in [18], in assay [11], in assay [12] and in assay [13]. The compound was classed as inactive in [15], in assay [19] and in [16]. Moreover, the AC50 in assay [3] is 0.104 µM (active).
For `CC=CC(=O)C1=C(C)C=CCC1(C)C`, the outcome in assay [1], in assay [2], in [4], in assay [5], in [6] and in [7] was inactive. The result in [8], in assay [10], in assay [18], in assay [11], in assay [13] and in assay [19] was inactive. Besides, the compound was classed as inactive in [16], in [17] and in assay [20]. In addition, the AC50 in [3] is 55.4 µM (active).
For `C=CC(O)CCCCC` (stereo not given), the result in assay [1], in assay [3], in [4], in assay [5], in assay [7] and in assay [9] was inactive. The outcome in assay [10], in assay [11], in [12], in assay [19] and in assay [17] was inactive. Further, the AC50 in assay [2] is 58.6 µM (active); in [6] it was 100 µM (active); in assay [18], 27 µM (active); in assay [13] it was 48.4 µM (active); in [16], 48.1 µM (active).
